Experimental data published in the supplement of paper PMC8728848.
This is one part of a sample in which the strongest signals are shown more often than they occur.

Tests used:
Assay in all cases: glycan array binding signal (z-score within array); higher = stronger binding
Conditions in all cases: glycan notation: IUPAC condensed, linker removed
[1] = target: Fuc(a1-2)Gal(b1-3)GlcNAc(b1-2)Man(a1-3)[Fuc(a1-2)Gal(b1-3)GlcNAc(b1-2)Man(a1-6)]Man(b1-4)GlcNAc(b1-4)[Fuc(a1-6)]GlcNAc
Method in brief: (§1)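 Arrays were curated from the Consortium for Functional Glycomics database, 3228 in total, and kept only where the protein sequence was available. Binding is expressed as a within-array Z-score. This score was averaged across arrays of the same protein sequence at different concentrations or buffers and across linkers, and negative values can be read as non-binding.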

[2] = target: Fuc(a1-2)Gal(b1-4)[Fuc(a1-3)]GlcNAc(b1-2)[Fuc(a1-2)Gal(b1-4)[Fuc(a1-3)]GlcNAc(b1-4)]Man(a1-3)[Fuc(a1-2)Gal(b1-4)[Fuc(a1-3)]GlcNAc(b1-2)Man(a1-6)]Man(b1-4)GlcNAc(b1-4)GlcNAc
Method in brief: as §1

[3] = target: Fuc(a1-2)[Gal(a1-3)]Gal(b1-3)GalNAc
Method in brief: as §1

[4] = target: Fuc(a1-2)[Gal(a1-3)]Gal(b1-4)GlcNAc(b1-6)GalNAc
Method in brief: as §1

[5] = target: Fuc(a1-2)[GalNAc(a1-3)]Gal(b1-4)GlcNAc
Method in brief: as §1

[6] = target: Fuc(a1-3)[GalNAc(b1-4)]GlcNAc
Method in brief: as §1

[7] = target: Gal(a1-3)Gal(b1-3)GlcNAc(b1-6)GalNAc
Method in brief: as §1

[8] = target: Gal(a1-3)Gal(b1-3)[Fuc(a1-4)]GlcNAc(b1-2)Man(a1-3)[Gal(a1-3)Gal(b1-3)[Fuc(a1-4)]GlcNAc(b1-2)Man(a1-6)]Man(b1-4)GlcNAc(b1-4)GlcNAc
Method in brief: as §1

[9] = target: Gal(a1-3)Gal(b1-4)GlcNAc(b1-6)GalNAc
Method in brief: as §1

[10] = target: Gal(a1-3)Gal(b1-4)[Fuc(a1-3)]GlcNAc
Method in brief: as §1

[11] = target: Gal(a1-4)Gal(b1-4)GlcNAc(b1-2)Man(a1-3)[Gal(a1-4)Gal(b1-4)GlcNAc(b1-2)Man(a1-6)]Man(b1-4)GlcNAc(b1-4)GlcNAc
Method in brief: as §1

[12] = target: Gal(b1-3)GalNAc(a1-3)[Fuc(a1-2)]Gal(b1-4)GlcNAc
Method in brief: as §1

[13] = target: Gal(b1-3)GlcNAc(a1-6)Gal(b1-4)GlcNAc
Method in brief: as §1

[14] = target: Gal(b1-4)Gal
Method in brief: as §1

[15] = target: Gal(b1-4)Glc
Method in brief: as §1

[16] = target: Gal(b1-4)GlcNAc(b1-2)[Gal(b1-4)GlcNAc(b1-4)]Man(a1-3)[GlcNAc(b1-4)][Gal(b1-4)GlcNAc(b1-2)Man(a1-6)]Man(b1-4)GlcNAc(b1-4)GlcNAc
Method in brief: as §1

[17] = target: Gal(b1-4)GlcNAc(b1-3)Gal(b1-4)GlcNAc(b1-2)[Gal(b1-4)GlcNAc(b1-3)Gal(b1-4)GlcNAc(b1-6)]Man(a1-6)[Gal(b1-4)GlcNAc(b1-3)Gal(b1-4)GlcNAc(b1-2)Man(a1-3)]Man(b1-4)GlcNAc(b1-4)GlcNAc
Method in brief: as §1

[18] = target: Gal(b1-4)GlcNAc(b1-6)GalNAc
Method in brief: as §1

[19] = target: Gal3S4S(b1-4)GlcNAc
Method in brief: as §1

[20] = target: Gal6S(b1-4)GlcNAc6S
Method in brief: as §1

[21] = target: GalNAc(b1-3)Gal(a1-4)Gal(b1-4)GlcNAc(b1-3)Gal(b1-4)Glc
Method in brief: as §1

[22] = target: GalNAc(b1-4)GlcNAc(b1-2)Man
Method in brief: as §1

[23] = target: GlcA(b1-3)GlcNAc
Method in brief: as §1

[24] = target: GlcNAc(b1-2)[GlcNAc(b1-4)]Man(a1-3)[GlcNAc(b1-4)][GlcNAc(b1-2)Man(a1-6)]Man(b1-4)GlcNAc(b1-4)GlcNAc
Method in brief: as §1

[25] = target: GlcNAc(b1-3)Gal(b1-4)GlcNAc(b1-2)Man(a1-3)[GlcNAc(b1-3)Gal(b1-4)GlcNAc(b1-2)Man(a1-6)]Man(b1-4)GlcNAc(b1-4)[Fuc(a1-6)]GlcNAc
Method in brief: as §1

[26] = target: GlcNAc(b1-3)Gal(b1-4)GlcNAc(b1-2)[GlcNAc(b1-3)Gal(b1-4)GlcNAc(b1-6)]Man(a1-6)[GlcNAc(b1-3)Gal(b1-4)GlcNAc(b1-2)Man(a1-3)]Man(b1-4)GlcNAc(b1-4)GlcNAc
Method in brief: as §1

[27] = target: GlcNAc(b1-3)Gal(b1-4)GlcNAc(b1-3)Gal(b1-4)GlcNAc(b1-2)Man(a1-3)[GlcNAc(b1-3)Gal(b1-4)GlcNAc(b1-3)Gal(b1-4)GlcNAc(b1-2)Man(a1-6)]Man(b1-4)GlcNAc(b1-4)GlcNAc
Method in brief: as §1

[28] = target: GlcNAc(b1-3)Gal(b1-4)GlcNAc(b1-3)Gal(b1-4)GlcNAc(b1-2)Man(a1-3)[GlcNAc(b1-3)Gal(b1-4)GlcNAc(b1-3)Gal(b1-4)GlcNAc(b1-2)Man(a1-6)]Man(b1-4)GlcNAc(b1-4)[Fuc(a1-6)]GlcNAc
Method in brief: as §1

[29] = target: GlcNAc(b1-3)Gal(b1-4)GlcNAc(b1-3)Gal(b1-4)GlcNAc(b1-3)Gal(b1-4)GlcNAc(b1-2)Man(a1-3)[GlcNAc(b1-3)Gal(b1-4)GlcNAc(b1-3)Gal(b1-4)GlcNAc(b1-3)Gal(b1-4)GlcNAc(b1-2)Man(a1-6)]Man(b1-4)GlcNAc(b1-4)[Fuc(a1-6)]GlcNAc
Method in brief: as §1

[30] = target: GlcNAc(b1-4)GlcNAc(b1-4)GlcNAc
Method in brief: as §1

[31] = target: Man(a1-2)Man(a1-6)[Man(a1-3)]Man(a1-6)[Man(a1-2)Man(a1-2)Man(a1-3)]Man
Method in brief: as §1

[32] = target: Man(a1-3)[Man(a1-6)]Man(a1-6)[Man(a1-3)]Man
Method in brief: as §1

[33] = target: Neu5Ac(a2-3)Gal(b1-3)GlcNAc(b1-3)Gal(b1-4)GlcNAc
Method in brief: as §1

[34] = target: Neu5Ac(a2-3)Gal(b1-3)GlcNAc6S
Method in brief: as §1

[35] = target: Neu5Ac(a2-3)Gal(b1-4)GlcNAc(b1-2)Man(a1-3)[Neu5Ac(a2-3)Gal(b1-4)GlcNAc(b1-2)Man(a1-6)]Man(b1-4)GlcNAc(b1-4)GlcNAc
Method in brief: as §1

[36] = target: Neu5Ac(a2-3)Gal(b1-4)GlcNAc(b1-3)Gal(b1-4)GlcNAc(b1-3)GalNAc
Method in brief: as §1

[37] = target: Neu5Ac(a2-3)Gal(b1-4)GlcNAc(b1-3)GalNAc
Method in brief: as §1

[38] = target: Neu5Ac(a2-3)Gal(b1-4)GlcNAc(b1-6)[Gal(b1-3)]GalNAc
Method in brief: as §1

[39] = target: Neu5Ac(a2-6)Gal(b1-4)GlcNAc(b1-2)Man(a1-6)[Gal(b1-4)GlcNAc(b1-2)Man(a1-3)]Man(b1-4)GlcNAc(b1-4)GlcNAc
Method in brief: as §1

[40] = target: Neu5Ac(a2-6)Gal(b1-4)GlcNAc(b1-2)Man(a1-6)[GlcNAc(b1-2)Man(a1-3)]Man(b1-4)GlcNAc(b1-4)GlcNAc
Method in brief: as §1

[41] = target: Neu5Ac(a2-8)Neu5Ac(a2-3)Gal(b1-3)GalNAc(b1-4)[Neu5Ac(a2-3)]Gal(b1-4)Glc
Method in brief: as §1

[42] = target: Neu5Ac(a2-8)Neu5Ac(a2-3)Gal(b1-4)Glc
Method in brief: as §1

[43] = target: Neu5Ac(a2-8)Neu5Ac(a2-8)Neu5Ac(a2-3)[Gal(b1-3)GalNAc(b1-4)]Gal(b1-4)Glc
Method in brief: as §1

[44] = target: Neu5Ac(a2-8)Neu5Ac(a2-8)Neu5Ac(a2-3)[GalNAc(b1-4)]Gal(b1-4)Glc
Method in brief: as §1

[45] = target: Neu5Gc(a2-3)Gal(b1-3)GlcNAc
Method in brief: as §1

[46] = target: Neu5Gc(a2-8)Neu5Ac(a2-3)Gal(b1-4)GlcNAc
Method in brief: as §1

B1: Lb MiSSP8 (Laccaria bicolor) (protein)
chain: MYFHTLFACATLMLITTAHASPTVINSLDSRKADLNGDVEARHAADWRRDSDWRRDSDWRRDSDWRRDSD
B1 was tested, and the “glycan array binding signal (z-score)” value [1] was 1.26, the “glycan array binding signal (z-score)” value [2] was 1.27 and the “glycan array binding signal (z-score)” value [3] was 0.371. The “glycan array binding signal (z-score)” value [4] was -0.53, the “glycan array binding signal (z-score)” value [5] was -0.502 and the “glycan array binding signal (z-score)” value [6] was 1.06. The “glycan array binding signal (z-score)” value [7] was -0.806, the “glycan array binding signal (z-score)” value [8] was 1.55 and the “glycan array binding signal (z-score)” value [9] was -0.599. The “glycan array binding signal (z-score)” value [10] was -0.488, the “glycan array binding signal (z-score)” value [11] was 10.8 and the “glycan array binding signal (z-score)” value [12] was -0.267. For the same binder, the “glycan array binding signal (z-score)” value [13] was -0.136, the “glycan array binding signal (z-score)” value [14] was -3.19 and the “glycan array binding signal (z-score)” value [15] was 0.702. For the same binder, the “glycan array binding signal (z-score)” value [16] was -0.274, the “glycan array binding signal (z-score)” value [17] was 2.86 and the “glycan array binding signal (z-score)” value [18] was -0.433. For the same binder, the “glycan array binding signal (z-score)” value [19] was -0.771, the “glycan array binding signal (z-score)” value [20] was -0.571 and the “glycan array binding signal (z-score)” value [21] was 4.15. The “glycan array binding signal (z-score)” value [22] was -0.744, the “glycan array binding signal (z-score)” value [23] was 3.78 and the “glycan array binding signal (z-score)” value [24] was -0.64. The “glycan array binding signal (z-score)” value [25] was 2.31, the “glycan array binding signal (z-score)” value [26] was 0.54 and the “glycan array binding signal (z-score)” value [27] was 2.57. The “glycan array binding signal (z-score)” value [28] was 2.43, the “glycan array binding signal (z-score)” value [29] was 2.57 and the “glycan array binding signal (z-score)” value [30] was 0.319. The “glycan array binding signal (z-score)” value [31] was -0.578, the “glycan array binding signal (z-score)” value [32] was 2.36 and the “glycan array binding signal (z-score)” value [33] was -0.868. The “glycan array binding signal (z-score)” value [34] was -0.226, the “glycan array binding signal (z-score)” value [35] was -0.578 and the “glycan array binding signal (z-score)” value [36] was -0.343. For the same binder, the “glycan array binding signal (z-score)” value [37] was -0.122, the “glycan array binding signal (z-score)” value [38] was 3.01 and the “glycan array binding signal (z-score)” value [39] was -0.606. The “glycan array binding signal (z-score)” value [40] was -0.668, the “glycan array binding signal (z-score)” value [41] was -0.336 and the “glycan array binding signal (z-score)” value [42] was -0.744. The “glycan array binding signal (z-score)” value [43] was 1.08, the “glycan array binding signal (z-score)” value [44] was -0.82 and the “glycan array binding signal (z-score)” value [45] was -0.571. The “glycan array binding signal (z-score)” value [46] was -0.958.
